Among all 5,500 compounds or so, about 2,000 (36%) were called active. About 18% were inconclusive and are not listed. Cut-off read from the data, not from the text of the source: active = normalized growth mostly below about 0.91 (no sharp cut-off); inconclusive = no clear call, values can overlap the other calls; inactive = mostly above about 0.92. The list shows a part of the results.
Experiment: chemical genetic growth profiling, strain panel (AID 1159580);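 note: tested at 20 µM; growth read once vehicle control cultures reached saturation at 30 °C; 1 = growth at the plate median or of vehicle wells; lower values mean less growth of the strain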
Details: growth OD
[1] = S. cerevisiae deletion strains, locus YDL101C, strain DUN1, active compounds read low
[2] = S. cerevisiae deletion strains, locus YHR030C, strain SLT2, active compounds read low
[3] = S. cerevisiae deletion strains, locus YAL013W, strain DEP1, active compounds read low
[4] = S. cerevisiae deletion strains, locus YBR229C, strain ROT2, active compounds read low
[5] = S. cerevisiae deletion strains, locus YDR150W, strain NUM1, active compounds read low
[6] = S. cerevisiae deletion strains, locus YEL061C, strain CIN8, active compounds read low
[7] = S. cerevisiae deletion strains, locus YGR078C, strain PAC10, active compounds read low
[8] = S. cerevisiae deletion strains, locus YGR229C, strain SMI1, active compounds read low
[9] = S. cerevisiae deletion strains, locus YHR087W, strain rtc3, active compounds read low
[10] = S. cerevisiae deletion strains, locus YJR043C, strain POL32, active compounds read low
[11] = S. cerevisiae deletion strains, locus YJR075W, strain HOC1, active compounds read low
[12] = S. cerevisiae deletion strains, locus YLR039C, strain RIC1, active compounds read low
[13] = S. cerevisiae deletion strains, locus YLR058C, strain SHM2 (second series), active compounds read low
[14] = S. cerevisiae deletion strains, locus YLR085C, strain ARP6, active compounds read low
[15] = S. cerevisiae deletion strains, locus YLR262C, strain YPT6, active compounds read low
[16] = S. cerevisiae deletion strains, locus YML094W, strain GIM5, active compounds read low
[17] = S. cerevisiae deletion strains, locus YMR219W, strain ESC1, active compounds read low
[18] = S. cerevisiae deletion strains, locus YMR263W, strain SAP30, active compounds read low
[19] = S. cerevisiae deletion strains, locus YNL128W, strain TEP1, active compounds read low
[20] = S. cerevisiae deletion strains, locus YNL153C, strain GIM3, active compounds read low
[21] = S. cerevisiae deletion strains, locus YNL298W, strain CLA4 (second series), active compounds read low
[22] = S. cerevisiae deletion strains, locus YNL322C, strain KRE1, active compounds read low
[23] = S. cerevisiae deletion strains, locus YNR030W, strain Alg12, active compounds read low
[24] = S. cerevisiae deletion strains, locus YPL055C, strain LGE1, active compounds read low
[25] = S. cerevisiae deletion strains, locus YPL241C, strain CIN2, active compounds read low
[26] = S. cerevisiae deletion strains, locus YPR135W, strain CTF4, active compounds read low

Measured: normalized growth

O=C(NCC(c1ccccc1)c1c[nH]c2ccccc12)c1ccc(C(F)(F)F)cc1 (stereo not drawn)
inactive: S. cerevisiae deletion strains, locus YAR019C, strain CDC15, active compounds read low 0.974 | S. cerevisiae deletion strains, locus YBL105C, strain PKC1, active compounds read low 0.98 | S. cerevisiae deletion strains, locus YBR135W, strain CKS1, active compounds read low 0.998 | S. cerevisiae deletion strains, locus YBR136W, strain MEC1, active compounds read low 0.986 | S. cerevisiae deletion strains, locus YBR160W, strain CDC28, active compounds read low 0.981 | S. cerevisiae deletion strains, locus YDL017W, strain CDC7, active compounds read low 0.985 | S. cerevisiae deletion strains, locus YDL028C, strain MPS1, active compounds read low 0.993 | [1] 0.985 | S. cerevisiae deletion strains, locus YDL108W, strain KIN28, active compounds read low 0.992 | S. cerevisiae deletion strains, locus YDL132W, strain cdc53, active compounds read low 0.992 | S. cerevisiae deletion strains, locus YDL214C, strain PRR2, active compounds read low 1.15 | S. cerevisiae deletion strains, locus YDR052C, strain DBF4, active compounds read low 0.993 | S. cerevisiae deletion strains, locus YDR054C, strain cdc34, active compounds read low 0.984 | S. cerevisiae deletion strains, locus YDR226W, strain ADK1, active compounds read low 0.971 | S. cerevisiae deletion strains, locus YDR477W, strain SNF1, active compounds read low 0.98 | S. cerevisiae deletion strains, locus YER123W, strain YCK3, active compounds read low 0.971 | S. cerevisiae deletion strains, locus YER133W, strain GLC7, active compounds read low 0.979 | S. cerevisiae deletion strains, locus YFL009W, strain cdc4, active compounds read low 1.04 | S. cerevisiae deletion strains, locus YFL029C, strain CAK1, active compounds read low 0.989 | S. cerevisiae deletion strains, locus YFR003C, strain YPI1, active compounds read low 1.01 | S. cerevisiae deletion strains, locus YFR019W, strain FAB1, active compounds read low 0.984 | S. cerevisiae deletion strains, locus YFR028C, strain CDC14, active compounds read low 0.979 | S. cerevisiae deletion strains, locus YGR040W, strain KSS1, active compounds read low 1 | S. cerevisiae deletion strains, locus YGR052W, strain FMP48, active compounds read low 1.02 | S. cerevisiae deletion strains, locus YGR092W, strain DBF2, active compounds read low 0.993 | S. cerevisiae deletion strains, locus YHR079C, strain IRE1, active compounds read low 0.981 | S. cerevisiae deletion strains, locus YHR082C, strain KSP1, active compounds read low 1.04 | S. cerevisiae deletion strains, locus YHR205W, strain SCH9, active compounds read low 1.01 | S. cerevisiae deletion strains, locus YIL147C, strain SLN1, active compounds read low 0.985 | S. cerevisiae deletion strains, locus YJL095W, strain BCK1, active compounds read low 0.996 | S. cerevisiae deletion strains, locus YJL128C, strain PBS2, active compounds read low 0.932 | S. cerevisiae deletion strains, locus YJL157C, strain FAR1, active compounds read low 0.989 | S. cerevisiae deletion strains, locus YJR016C, strain ILV3, active compounds read low 0.99 | S. cerevisiae deletion strains, locus YJR066W, strain TOR1 (second series), active compounds read low 0.97 | S. cerevisiae deletion strains, locus YJR066W, strain TOR1, active compounds read low 0.998 | S. cerevisiae deletion strains, locus YKL048C, strain ELM1, active compounds read low 1 | S. cerevisiae deletion strains, locus YKL067W, strain YNK1, active compounds read low 0.948 | S. cerevisiae deletion strains, locus YKL101W, strain HSL1, active compounds read low 0.969 | S. cerevisiae deletion strains, locus YKL193C, strain SDS22, active compounds read low 0.994 | S. cerevisiae deletion strains, locus YKL203C, strain TOR2, active compounds read low 1.08 | S. cerevisiae deletion strains, locus YLR133W, strain CKI1, active compounds read low 0.992 | S. cerevisiae deletion strains, locus YLR403W, strain SFP1, active compounds read low 0.985 | S. cerevisiae deletion strains, locus YML070W, strain DAK1, active compounds read low 0.979 | S. cerevisiae deletion strains, locus YMR001C, strain CDC5, active compounds read low 0.991 | S. cerevisiae deletion strains, locus YMR205C, strain PFK2 (second series), active compounds read low 0.981 | S. cerevisiae deletion strains, locus YMR277W, strain FCP1, active compounds read low 0.965 | S. cerevisiae deletion strains, locus YNL006W, strain LST8, active compounds read low 1.01 | S. cerevisiae deletion strains, locus YNL020C, strain ARK1, active compounds read low 0.982 | S. cerevisiae deletion strains, locus YNL161W, strain CBK1, active compounds read low 0.995 | S. cerevisiae deletion strains, locus YNL183C, strain NPR1, active compounds read low 1.02 | S. cerevisiae deletion strains, locus YNL207W, strain RIO2, active compounds read low 0.979 | S. cerevisiae deletion strains, locus YNL222W, strain SSU72, active compounds read low 0.986 | S. cerevisiae deletion strains, locus YNL307C, strain MCK1 (second series), active compounds read low 0.954 | S. cerevisiae deletion strains, locus YOL078W, strain AVO1, active compounds read low 0.99 | S. cerevisiae deletion strains, locus YOL136C, strain PFK27, active compounds read low 0.963 | S. cerevisiae deletion strains, locus YOR061W, strain CKA2, active compounds read low 0.995 | S. cerevisiae deletion strains, locus YOR119C, strain RIO1, active compounds read low 1.02 | S. cerevisiae deletion strains, locus YOR231W, strain MKK1, active compounds read low 1.02 | S. cerevisiae deletion strains, locus YOR329C, strain SCD5, active compounds read low 0.995 | S. cerevisiae deletion strains, locus YPL031C, strain PHO85, active compounds read low 0.993 | S. cerevisiae deletion strains, locus YPL153C, strain RAD53, active compounds read low 0.967 | S. cerevisiae deletion strains, locus YPL204W, strain HRR25, active compounds read low 0.96 | S. cerevisiae deletion strains, locus YPL209C, strain IPL1, active compounds read low 0.994 | S. cerevisiae deletion strains, locus YPL256C, strain CLN2, active compounds read low 0.909 | S. cerevisiae deletion strains, locus YPR025C, strain CCL1, active compounds read low 0.997 | S. cerevisiae deletion strains, locus YPR106W, strain ISR1, active compounds read low 0.976 | S. cerevisiae deletion strains, locus YPR111W, strain DBF20, active compounds read low 0.956 | S. cerevisiae deletion strains, strain NNK1, active compounds read low 0.988 | S. cerevisiae deletion strains, strain TSCII, active compounds read low 0.978
active: [2] 0.807 | S. cerevisiae deletion strains, locus YLR113W, strain HOG1, active compounds read low 0.859

CCCCCc1ccc(C(=O)O/N=C\c2c(Cl)cccc2Cl)cc1
inactive: [3] 0.966 | [4] 0.941 | S. cerevisiae deletion strains, locus YCL061C, strain MRC1, active compounds read low 0.933 | [1] 1.01 | S. cerevisiae deletion strains, locus YDL134C, strain PPH21, active compounds read low 0.936 | [5] 1.01 | [7] 0.959 | [2] 1.01 | [9] 0.939 | [10] 0.962 | [11] 0.982 | [12] 0.84 | [13] 0.943 | [14] 0.943 | [15] 0.82 | [16] 0.98 | [17] 0.95 | [18] 1.03 | [19] 0.962 | [21] 0.969 | [22] 0.947 | [23] 0.958 | S. cerevisiae deletion strains, locus YOL006C, strain TOP1, active compounds read low 0.796 | [24] 0.943 | [25] 0.963 | [26] 1.07 | S. cerevisiae strains, strain wild type, active compounds read low 0.919
active: [6] 0.902 | [8] 0.929 | [20] 0.92

O=[N+]([O-])c1cnc(Sc2n[nH]c(-c3cccs3)n2)s1
inactive: [8] 0.974
active: [3] 0.488 | [4] 0.258 | [1] 0.23 | [5] 0.347 | [6] 0.612 | [7] 0.214 | [2] 0.312 | [9] 0.377 | [10] 0.602 | [11] 0.224 | S. cerevisiae deletion strains, locus YKL190W, strain CNB1, active compounds read low 0.715 | [12] 0.426 | [13] 0.404 | [14] 0.152 | [15] 0.596 | [16] 0.573 | [17] 0.35 | [18] 0.194 | [19] 0.876 | [20] 0.215 | [21] 0.352 | [22] 0.927 | [23] 0.508 | [24] 0.126 | [25] 0.36 | [26] 0.319
